Activity calls are given as the source filed them. Unless noted, no rule for the calls is given here.

The nature of assay [1]: compounds binding Alexa647 anti-His antibody – biochemical, small-molecule microarray, 635 nm fluorescence, artefact control for SMM control protein annotation, primary screen (AID 1128).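 Also: score merges feature fluorescence with signal-to-noise for each printed compound spot.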 Particulars: higher = more signal.
The subject of assay [2] is Human papillomavirus type 1a E7 protein (residues 1-88). As to the kind of experiment: HPV1a E7 small-molecule binders, primary screen, biochemical, small-molecule microarray, residues 1-88, 635 nm (AID 1129). Particulars: small-molecule microarray binding, fluorescence 635 nm; higher = more signal.
Assay [3] deals with Focal adhesion kinase 1 (Homo sapiens) (UniProt Q05397). As to the kind of experiment: PTK2 protein binding on printed compound slides – biochemical, small-molecule microarray, 635/667 nm fluorescence, BSA, DTT, primary screen (AID 1130).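 Also: composite of spot emission at 667 nm and signal to noise over triplicate slides.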 Particulars: 635 nm fluorescence, higher = more signal.
Focal adhesion kinase 1 (Homo sapiens), sequence (Q05397 whole entry, looked up): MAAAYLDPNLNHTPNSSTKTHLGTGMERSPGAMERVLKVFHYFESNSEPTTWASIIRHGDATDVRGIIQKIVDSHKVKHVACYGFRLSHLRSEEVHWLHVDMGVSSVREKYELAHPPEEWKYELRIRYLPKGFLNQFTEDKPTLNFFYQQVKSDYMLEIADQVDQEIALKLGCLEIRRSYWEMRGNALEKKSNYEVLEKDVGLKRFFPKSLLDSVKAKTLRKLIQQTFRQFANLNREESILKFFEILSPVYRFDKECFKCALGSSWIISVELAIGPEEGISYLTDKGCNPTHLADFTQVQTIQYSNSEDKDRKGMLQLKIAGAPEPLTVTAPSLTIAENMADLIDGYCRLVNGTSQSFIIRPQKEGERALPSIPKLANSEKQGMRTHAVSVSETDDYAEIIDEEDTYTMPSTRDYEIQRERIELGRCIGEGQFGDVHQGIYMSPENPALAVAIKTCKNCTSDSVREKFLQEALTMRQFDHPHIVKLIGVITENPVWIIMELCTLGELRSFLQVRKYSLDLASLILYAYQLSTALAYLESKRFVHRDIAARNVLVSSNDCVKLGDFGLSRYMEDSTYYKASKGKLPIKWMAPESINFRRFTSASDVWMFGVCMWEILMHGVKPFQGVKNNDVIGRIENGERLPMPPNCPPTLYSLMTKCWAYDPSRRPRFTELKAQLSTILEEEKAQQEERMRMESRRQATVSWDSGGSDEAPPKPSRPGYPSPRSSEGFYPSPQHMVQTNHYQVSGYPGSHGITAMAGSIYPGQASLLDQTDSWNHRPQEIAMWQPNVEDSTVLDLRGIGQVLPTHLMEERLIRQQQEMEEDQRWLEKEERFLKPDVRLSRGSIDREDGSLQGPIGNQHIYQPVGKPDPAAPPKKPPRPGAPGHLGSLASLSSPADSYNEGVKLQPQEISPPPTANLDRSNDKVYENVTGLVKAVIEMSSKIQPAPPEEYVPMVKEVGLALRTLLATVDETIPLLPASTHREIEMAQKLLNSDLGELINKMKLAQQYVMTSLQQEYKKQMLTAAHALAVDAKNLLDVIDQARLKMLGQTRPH
Assay [4] relates to Fibrinogen (Alexa647-labelled). The assay can be described thus: Alexa647-fibrinogen binding to printed small molecules – biochemical, small-molecule microarray, 635/667 nm fluorescence, artefact control for SMM control-protein annotation, profiling panel (AID 1131).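 Also: z-score merges 667 nm fluorescence with per-spot signal-to-noise over triplicate slides.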 Particulars: fibrinogen-A647 binding fluorescence, higher = more signal.
Assay [5] addresses Follistatin (Homo sapiens) (UniProt P19883). The assay can be described thus: FST protein binding to printed compounds – biochemical, small-molecule microarray, 635/667 nm fluorescence, primary screen (AID 1132). Particulars: 635 nm fluorescence, higher = more signal.
Assay [6] addresses Fibroblast growth factor 2 (Homo sapiens) (UniProt P09038). The assay can be described thus: basic fibroblast growth factor binding to printed compounds – biochemical, small-molecule microarray, 635/667 nm fluorescence, primary screen (AID 1133). Particulars: FGF2, fluorescence 635/667, higher = more signal.
The nature of assay [7]: JC-1 mitochondrial potential readout, lung cancer cells – cell-based, A549, JC-1 fluorescence, basal, 24 h, 100 nL, profiling panel (AID 1138).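 Also: A549 lung adenocarcinoma cells under basal conditions with no added stimulus; test concentration not given here.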 Particulars: higher = more signal.
The test system of another assay is Lefty1. As to the kind of experiment: Lefty1 protein binding to printed compounds – biochemical, small-molecule microarray, 635/667 nm fluorescence, primary screen (AID 1139). Particulars: fluorescence 635/667, higher = more signal.
Assay [8] concerns wheat germ agglutinin (Triticum aestivum), Alexa647-labelled. The assay can be described thus: Alexa647-WGA lectin binding to printed small molecules – biochemical, small-molecule microarray, 635/667 nm fluorescence, artefact control for SMM control-protein annotation, profiling panel (AID 1140).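 Also: score merges 667 nm feature emission with signal to noise over triplicate slides.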 Particulars: WGA-A647 binding, 635 nm fluorescence, higher = more signal.
The target in assay [9] is Luciferin 4-monooxygenase (Photinus pyralis) (UniProt P08659). As to the kind of experiment: inhibition of purified Photinus pyralis luciferase – biochemical, luminescence, purified enzyme, 2006 set, primary screen (AID 1141).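 Also: cell-free assay with purified firefly luciferase at 100 ng per well in PBS; test concentration not given here.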 Particulars: purified firefly luciferase, SteadyGlo luminescence, 30 min; higher = more signal, called active from +8 up or from −8 down.
Luciferin 4-monooxygenase (Photinus pyralis), sequence (P08659 whole entry, looked up): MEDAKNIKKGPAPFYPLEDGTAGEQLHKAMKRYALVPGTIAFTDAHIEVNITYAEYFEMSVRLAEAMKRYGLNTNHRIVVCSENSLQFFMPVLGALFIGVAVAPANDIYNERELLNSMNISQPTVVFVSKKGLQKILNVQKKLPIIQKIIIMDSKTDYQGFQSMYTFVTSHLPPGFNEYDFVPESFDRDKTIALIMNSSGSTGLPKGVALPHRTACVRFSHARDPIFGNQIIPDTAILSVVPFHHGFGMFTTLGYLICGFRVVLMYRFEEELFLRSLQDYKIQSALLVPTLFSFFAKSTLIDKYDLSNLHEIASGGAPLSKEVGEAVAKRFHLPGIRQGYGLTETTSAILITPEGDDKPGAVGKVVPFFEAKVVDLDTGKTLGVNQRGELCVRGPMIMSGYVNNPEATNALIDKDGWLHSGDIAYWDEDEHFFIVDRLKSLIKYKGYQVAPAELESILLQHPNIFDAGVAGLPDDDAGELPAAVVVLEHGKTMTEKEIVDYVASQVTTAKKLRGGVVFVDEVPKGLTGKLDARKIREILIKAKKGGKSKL
The test system of assay [10] is Wnt5a (protein binding on small-molecule microarray). As to the kind of experiment: small molecules binding Wnt5a protein – biophysical, small-molecule microarray, 635/667 nm fluorescence, primary screen (AID 1142).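 Also: fluorescence read at 667 nm with signal to noise per printed feature.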 Particulars: 635 nm fluorescence, higher = more signal.
Assay [11] is described as follows: ATP-based viability of Huh7 replicon cells – cell-based, CellTiter-Glo luminescence, basal, 48 h, cytotoxicity control for HCV replication inhibitor project, primary screen (AID 1143).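 Also: Huh7 hepatoma cells carrying a hepatitis C replication reporter with no stimulus; test concentration not given here.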 Particulars: higher = more signal, called active from +8 up or from −8 down. On the technique in general: Replicon systems follow genome replication, usually without infectious particles.

Assay [12] is described as follows: Pseudomonas biofilm growth suppression – PAO1 strain, BacTiter-Glo luminescence, LB-PBS, primary screen (AID 1144). Particulars: P. aeruginosa PAO1 biofilm, 12 h, higher = more signal.
The nature of assay [13]: basal CRE-LacZ reporter activity in PC12 – cell-based, unstimulated, primary screen (AID 1145). Particulars: no forskolin, luminescence, 4.5 h, higher = more signal, called active from +8 up or from −8 down.
Assay [14] is described as follows: forskolin-driven CRE-LacZ activity in PC12 – cell-based, CRE-LacZ reporter, forskolin-stimulated, primary screen (AID 1146).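 Also: PC12 cells with 6xCRE LacZ reporter stimulated by forskolin 10 µM; beta-galactosidase reporter signal reflecting CREB driven transcription.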 Particulars: luminescence, 4.5 h, higher = more signal, called active from +8 up or from −8 down.
Assay [15] deals with Streptavidin (Streptomyces avidinii) (UniProt P22629). The assay can be described thus: compounds binding control protein streptavidin – biophysical, small-molecule microarray, 635/667 nm fluorescence, artefact control for SMM compound annotation, primary screen (AID 1147).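 Also: signal reflects streptavidin binding to arrayed compounds as a control protein.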 Particulars: higher = more signal.
Streptavidin (Streptomyces avidinii), sequence (P22629 whole entry, looked up): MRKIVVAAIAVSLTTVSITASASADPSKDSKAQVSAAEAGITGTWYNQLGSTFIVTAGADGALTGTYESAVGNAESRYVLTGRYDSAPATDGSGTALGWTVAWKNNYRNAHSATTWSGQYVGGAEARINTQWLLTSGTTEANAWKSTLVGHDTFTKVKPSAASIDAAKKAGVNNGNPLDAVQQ
The nature of assay [16]: probe aInhba binding on compound microarray – biochemical, small-molecule microarray, 635/667 nm fluorescence, primary screen (AID 1148).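 Also: score merges 667nm spot fluorescence with signal-to-noise for antibody binding to printed compounds.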 Particulars: higher = more signal.
Assay [17] concerns the target Torsin-1A (Homo sapiens) (UniProt O14656). As to the kind of experiment: TOR1A wild-type binding on microarray – cell lysate, small-molecule microarray, lysate, 635/667 nm, primary screen (AID 1149). Particulars: COS7 hTOR1A-WT lysate, 635 nm fluorescence, higher = more signal.
For assay [18] the target is unchanged. The assay can be described thus: torsin A mutant lysate binding on microarrays – cell lysate, small-molecule microarray, COS7 lysate, 635/667 nm fluorescence, primary screen (AID 1150).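 Also: score pools 667 nm emission and signal to noise measuring lysate protein binding.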 Particulars: COS7 hTOR1A mutant lysate, 635 nm fluorescence, higher = more signal.
Assay [19] relates to Sonic hedgehog protein (Shh). As to the kind of experiment: Sonic hedgehog microarray binding compounds – biochemical, small-molecule microarray, 635/667 nm fluorescence, primary screen (AID 1151).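 Also: Shh protein binding to compounds spotted on small-molecule microarray slides; score combines spot fluorescence intensity with signal-to-noise across triplicate slides.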 Particulars: 635 nm fluorescence, higher = more signal.

Fibroblast growth factor 2 (Homo sapiens), sequence (P09038 whole entry, looked up): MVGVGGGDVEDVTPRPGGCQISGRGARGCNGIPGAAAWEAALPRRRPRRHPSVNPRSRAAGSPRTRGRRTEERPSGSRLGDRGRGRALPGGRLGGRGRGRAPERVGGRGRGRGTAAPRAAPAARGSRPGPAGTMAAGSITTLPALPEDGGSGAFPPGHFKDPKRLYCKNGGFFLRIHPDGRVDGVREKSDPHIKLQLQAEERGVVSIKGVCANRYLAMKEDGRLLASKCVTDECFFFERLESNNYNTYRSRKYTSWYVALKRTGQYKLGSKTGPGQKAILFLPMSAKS
Follistatin (Homo sapiens), sequence (P19883 whole entry, looked up): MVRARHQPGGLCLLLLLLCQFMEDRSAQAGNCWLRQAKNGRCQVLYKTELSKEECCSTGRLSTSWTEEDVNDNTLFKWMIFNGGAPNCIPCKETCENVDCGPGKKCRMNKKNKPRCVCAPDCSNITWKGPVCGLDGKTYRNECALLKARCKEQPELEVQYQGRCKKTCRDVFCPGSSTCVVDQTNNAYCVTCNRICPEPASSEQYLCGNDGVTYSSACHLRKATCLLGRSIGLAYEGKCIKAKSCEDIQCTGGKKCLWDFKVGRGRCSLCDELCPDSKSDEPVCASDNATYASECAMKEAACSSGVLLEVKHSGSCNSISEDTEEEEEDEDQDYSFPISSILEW
Torsin-1A (Homo sapiens), sequence (O14656 whole entry, looked up): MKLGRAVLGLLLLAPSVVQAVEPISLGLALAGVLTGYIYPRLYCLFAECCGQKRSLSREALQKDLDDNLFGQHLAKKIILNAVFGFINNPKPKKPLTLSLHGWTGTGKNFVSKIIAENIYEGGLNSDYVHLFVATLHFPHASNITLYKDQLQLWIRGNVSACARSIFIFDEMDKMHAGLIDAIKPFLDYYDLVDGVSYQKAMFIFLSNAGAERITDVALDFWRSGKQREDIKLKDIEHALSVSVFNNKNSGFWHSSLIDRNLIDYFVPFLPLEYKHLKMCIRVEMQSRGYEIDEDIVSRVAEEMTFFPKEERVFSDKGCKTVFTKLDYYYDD

For `[N-]=[N+]=NCc1ccccc1C[C@]1(C(=O)NCC(O)CO)N=C(c2ccc(OCCCO)cc2)O[C@H]1c1ccccc1CN=[N+]=[N-]` (stereo not given in full), the composite z-score in [1] was determined as 2.73; in assay [2], 1.2; in [3], 0.116; in [4] it was 0.973; in [5] it was 1.3; in [6], 0.495. Moreover, the composite z-score with Lefty1 is -0.204; in assay [8] it was 0.205; in assay [10] it was 0.493; in assay [15], 0.661; in [16] it was 0.404; in the assay with Torsin-1A (Homo sapiens) [17], 0.408. For the same compound, the composite z-score in the assay with Torsin-1A (Homo sapiens) [18] is 1.09; in assay [19], -0.881. The z-score in assay [7] was 0.618; in assay [9], -0.0074 (inactive); in [11], -4.68 (inactive); in assay [12], -0.998 (inactive); in assay [13] it was 0.447 (inactive); in [14] it was -1.32 (inactive).

Consider `COCCOC(=O)N1C(=O)[C@@]2(c3cc(C#Cc4ccc(OC)cc4)ccc31)[C@H](C(=O)N1CCN(c3ncccn3)CC1)[C@H]1C(=O)O[C@H](c3ccccc3)[C@H](c3ccccc3)N1[C@@H]2c1ccccc1OCCO`, for which the composite z-score was 2.03 in assay [1]; 1.14 in assay [2]; 0.364 in assay [3]; -0.118 in assay [4]; 0.579 in assay [5]; 0.238 in [6]. Also, the composite z-score is 0.305 in the assay with Lefty1; 0.701 in assay [8]; -0.0175 in assay [10]; 0.103 in assay [15]; -0.215 in [16]; 0.236 with Torsin-1A (Homo sapiens) [17]. The figures for the composite z-score (with Torsin-1A (Homo sapiens) [18]; in assay [19]) were 0.0863 and 1.01, respectively. In addition, the z-score is -0.94 in assay [7]; 0.223 (inactive) in [9]; -0.651 (inactive) in [11]; -1.1 (inactive) in [12]; -0.467 (inactive) in assay [13]; -0.638 (inactive) in assay [14].

Consider `Cc1ccc(S[C@]2(C(=O)NCC(F)(F)F)CC(=O)N(Cc3ccccc3)[C@@H]2c2ccc(CO)cc2)cc1`, for which the composite z-score was -0.951 in assay [1]; 0.389 in assay [2]; -0.0414 in assay [3]; -1.16 in assay [4]; -0.739 in assay [5]; -0.683 in assay [6]. The composite z-score was -0.758 with Lefty1; -0.693 in [8]; -0.264 in assay [10]; -1.23 in assay [15]; 0.0171 in assay [16]; -0.2 with Torsin-1A (Homo sapiens) [17]. In addition, the composite z-score was -0.238 with Torsin-1A (Homo sapiens) [18] and -0.243 in assay [19]. The z-score in assay [7] is -0.483; in assay [9] it was 0.519 (inactive); in assay [11], -4.85 (inactive); in [12] it was -0.485 (inactive); in assay [13], 0.829 (inactive); in assay [14] it was 0.906 (inactive).

Turning to `COCCOC(=O)N1C(=O)[C@@]2(c3cc(C#CCNC(N)=O)ccc31)[C@H](C(=O)N1CCCCCCC1)[C@H]1C(=O)O[C@H](c3ccccc3)[C@H](c3ccccc3)N1[C@@H]2c1ccc(O)cc1`, the composite z-score in [1] is -0.269; in [2], 1; in [3], 0.478; in assay [4], 0.391; in assay [5] it was 1.4; in assay [6], 1.24. In addition, the composite z-score is 0.742 in the assay on Lefty1; 0.128 in assay [8]; 0.233 in assay [10]; 0.399 in assay [15]; -0.101 in assay [16]; 0.266 in the assay with Torsin-1A (Homo sapiens) [17]. In addition, the composite z-score in the assay with Torsin-1A (Homo sapiens) [18] worked out at 0.216; in [19], 1.12. For the same compound, the z-score was -0.606 in [7]; -0.352 (inactive) in assay [9]; -0.204 (inactive) in assay [11]; 0.942 (inactive) in assay [12]; -0.0526 (inactive) in assay [13]; -0.333 (inactive) in [14].

In the case of `C=C(C(=O)CC[C@H](OC(=O)c1cccnc1)c1ccc(CO)o1)C(C)C`, the composite z-score in assay [1] was -0.109; in assay [2], 1.09; in [3], -0.22; in assay [4], 0.88; in [5] it was 0.886; in assay [6] it was 0.962. Further, the composite z-score in the assay on Lefty1 stood at 1.04; in assay [8] it was 0.884; in assay [10], 0.159; in [15] it was 0.441; in assay [16], 0.228; in the assay with Torsin-1A (Homo sapiens) [17] it was 0.684. The composite z-score with Torsin-1A (Homo sapiens) [18] came out at 0.449; in assay [19], 1.79. In addition, the z-score in [7] is -0.559; in assay [9], -1.55 (inactive); in assay [11], 0.3 (inactive); in assay [12] it was 0.232 (inactive); in [13] it was 0.48 (inactive); in assay [14], 1.17 (inactive).

Values taken from PubChem BioAssay.
